Source: PubChem
hgDAF12 agonist: hgDAF-12 agonism, primary luciferase screen; HEK293 GAL4-hgDAF12 UAS-luciferase reporter, agonist luminescence; normalized to butyrate control; activation, % at 6.8 µM; 370,000 compounds, 1.8% hits; AID 687014;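 active = activation above a cutoff set at the mean of all screened compounds plus 3 SD, cut at about 10% in these data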
DAX1 inh-1: inhibits human nuclear receptor DAX1; inhibition, % at 6.75 µM; P51843; 340,000 compounds, 0.99% hits; HEK293 Gal4-DAX1 luciferase reporter, luminescence;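 active = inhibition above the mean over all tested compounds plus 3 SD, cut at about 4.2% in these data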;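 note: inhibition shows as a rise in luminescence from relieved DAX1 repression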
Target sequence (P51843 207-470 limits assumed): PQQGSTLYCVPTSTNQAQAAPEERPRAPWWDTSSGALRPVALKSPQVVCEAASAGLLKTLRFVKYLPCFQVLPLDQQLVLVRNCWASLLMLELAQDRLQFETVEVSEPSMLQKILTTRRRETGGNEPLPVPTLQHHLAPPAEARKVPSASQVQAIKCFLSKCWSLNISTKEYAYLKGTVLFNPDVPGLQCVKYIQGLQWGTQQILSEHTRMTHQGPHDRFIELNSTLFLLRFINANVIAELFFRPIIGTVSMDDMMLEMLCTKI
DAX1 inh-2: blocks DAX1 repression of SF-1 activated StAR promoter. 370,000 compounds, 1.1% hits. inhibition, % at 6.8 µM. HEK293T StAR-luciferase reporter, SF-1/DAX-1 repression relief;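 active = inhibition above the mean over all tested compounds plus 3 SD, cut at about 3.6% in these data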;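 note: higher inhibition means more luminescence from relief of DAX-1 repression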
hcDAF12 agonist: activators of H. contortus DAF-12 nuclear receptor; HEK293 hcDAF-12 lit1-tk-luc reporter, luminescence; 0% DMSO, 100% Δ7-dafachronic acid; activation, % at 6.8 µM; 370,000 compounds, 1.4% hits;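 active = activation above the mean of all tested compounds plus 3 SD, cut at about 5.5% in these data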
ssDAF-12 act: S. stercoralis DAF-12 activation, primary screen. HEK293 ssDAF-12/GRIP1 lit1-tk-luc reporter, luminescence; % of 3 µM dafachronic acid response. activation, % at 6.8 µM. 370,000 compounds, 1% hits. AID 652126;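 active = activation above the mean over all tested compounds plus 3 SD, cut at about 0.9% in these data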
A number is an active result; . = inactive; / = no result given. Hits are enriched below; roughly 4.1% of the tested compounds scored in any of these assays.

SMILES	hgDAF12 agonist	DAX1 inh-1	DAX1 inh-2	hcDAF12 agonist	ssDAF-12 act
CN(C)c1ccc(-c2nc3ccccc3n2C)cc1	.	.	4.0	.	.
COc1ccc(C(=O)C2CCN(c3ncnc4sccc34)CC2)cc1	.	/	/	.	.
COc1ccc(OC)c(/C=C/C(=O)Nc2ccc(OC)nc2)c1	.	5.6	.	.	.
COc1ccc(F)cc1S(=O)(=O)N1CC(C)CC(C)C1 (stereo unspecified)	.	.	.	.	.
CC(C)C(C#CC1CC1)N(Cc1ccc2c(c1)OCO2)C(N)=NC(=O)/C=C/c1ccccc1 (stereo unspecified)	.	/	.	.	.
Cc1ccc(OCCNC(=O)c2ccc(COc3ccccc3)o2)cc1	.	.	.	.	.
CC(=O)C1=CCC(c2ccccc2)N(Cc2ccccc2)C1 (stereo unspecified)	.	/	.	.	.
Cc1ccc(S(=O)(=O)c2nc(Nc3ccccc3C#N)sc2Cl)cc1	.	.	.	6.3	.
O=C(Nc1nc2c(s1)CCCC2)Oc1ccccc1	.	.	.	.	.
O=C(C[C@@H]1C=C[C@H](NS(=O)(=O)c2ccccc2F)[C@@H](CO)O1)NCCCN1CCOCC1	.	/	.	.	.
CC(C)c1ccc(NC(=O)Cc2cn(C)c3ccccc23)cc1	.	.	.	.	.
Cc1ccc(-c2nn(-c3ccccc3)cc2CC(=S)N2CCOCC2)cc1	.	.	.	.	.
CCCCCNC(=O)C(c1cc2ccccc2o1)n1c(=O)c(-c2cc3ccccc3[nH]2)nc2ccccc21 (stereo unspecified)	.	/	.	5.6	.
COc1ccc(CCNC(=O)C/C(C)=N/NC(=O)c2ccc(N)cc2)cc1OC	.	.	.	.	0.9
Brc1ccc(-c2nc3ccc(Br)cn3c2Cc2ccccc2)cc1	12	/	.	.	.
COc1cc(NC(=O)c2csc3c2CCCC3)ncn1	12.1	.	.	.	.
COC(=O)c1cn[nH]c1NC(=S)Nc1ccc(C)cc1Cl	.	.	4.2	.	.
CCCN1C(=O)C(NC(=O)c2ccncc2)(C(F)(F)F)C2=C1CC(C)(C)CC2=O (stereo unspecified)	.	.	.	.	0.9
C[C@@H](C(=O)NCC1CCCO1)N1C(=O)N2CCc3c([nH]c4ccccc34)[C@@]2(C)C1=O (stereo partly specified)	.	.	.	.	.
CCn1c(=O)c(C(=O)CC#N)c(N)n(Cc2ccccc2)c1=O	.	4.9	.	.	.
CC(C)Nc1cc(C(C)(C)C)nc2c(-c3ccccc3)cnn12	.	6.0	.	.	.
OCC1OC(n2ccc3c(SCc4ccccc4)ncnc32)C(O)C1O (stereo unspecified)	13	.	.	.	.
CN1CCCC1CCNc1ccc2oc3ccccc3c(=O)c2c1 (stereo unspecified)	.	/	.	.	.
O=C(NCCCc1ccccc1)OC1CC2CC1[C@H]1CCCCN1[C@H]2Cc1ccccc1 (stereo partly specified)	.	/	.	.	.
NC(=O)C1CCN(C(=O)Nc2csc3ccccc23)CC1	.	/	.	.	1.0
SMILES	hgDAF12 agonist	DAX1 inh-1	DAX1 inh-2	hcDAF12 agonist	ssDAF-12 act
O=C(N/N=C/c1ccncc1)NC1CCCCC1	.	5.9	.	.	.
Cc1ccc2[nH]c(CNC(=O)c3ccc(F)cc3)cc2c1	.	.	.	.	1.0
Nc1nc(Cl)nc2ncn(Cc3ccccc3)c12	11	.	.	.	.
O=C(Cc1ccccc1)NCc1ccc2c(c1)OCO2	.	.	.	.	.
COc1ccc(C2c3[nH]c4ccccc4c3C[C@H]3C(=O)N(c4ccccc4C(=O)NCCN4CCOCC4)C(=O)N23)cc1 (stereo partly specified)	.	.	.	.	.
Cn1cccc1C(=O)N1CCN(S(=O)(=O)c2ccc(C(C)(C)C)cc2)CC1	.	/	.	.	.
CC(=O)Nc1ccc(/C=N\NC(=O)c2cccc(S(=O)(=O)N(C)C)c2)cc1	.	/	.	.	.
Cc1ccc(C(=O)NCCc2nnc3ccc(SCC(=O)Nc4nnc(C)s4)nn23)cc1	.	.	.	.	.
CCOc1ccc(NC(=O)CN2C(=O)C3CCCN3C2=O)cc1 (stereo unspecified)	.	4.7	.	.	.
O=C(CSc1nnc(-c2cccnc2)o1)c1cc2ccccc2oc1=O	12	.	.	.	.
Cc1c(C(C)(C)C)s/c(=N/S(=O)(=O)c2ccccc2)n1C	.	.	.	.	.
CC(C)OCCCNC(=S)NNC(=O)c1ccc(Cl)c(Cl)c1	11	.	.	.	.
Nc1nc2n(n1)C(=O)CC(c1ccccc1)N2 (stereo unspecified)	.	.	3.7	.	.
COc1ccc(C(=O)NCC(=O)Nc2ccc(-c3ccccc3)cc2)cc1	.	.	.	.	.
Cc1ccc(OCC(=O)NC2=NCCS2)cc1	.	4.7	.	.	.
NS(=O)(=O)c1ccc(CNC(=S)NC2CCCC2)cc1	.	4.5	.	.	.
CC1(C)CC(=O)C([N+](=O)[O-])=C(NCCCC(=O)O)C1	.	4.5	.	.	.
CCOC(=O)c1nn(-c2ccc(F)cc2)cc1O	.	.	.	.	.
COCC(C)NC(=O)NC(=O)c1ccc(Cl)cc1 (stereo unspecified)	.	.	.	.	1.1
COc1cccc(C2Oc3ccccc3C3CC(c4cccs4)=NN32)c1 (stereo unspecified)	.	/	.	5.8	.
O=C(CSc1nnc2ccccn12)N1CCc2ccccc2C1	.	.	.	.	.
COc1ccc(-c2c(C(=O)c3ccccc3)[nH]c(N)c2C(=O)NCCc2c[nH]c3ccccc23)cc1	12.3	/	.	.	.
CN(Cc1ccccc1)S(=O)(=O)c1cccc(C(=O)OCc2cccc(C(F)(F)F)c2)c1	.	/	.	.	.
CCOC(=O)[C@]12CCCCC/C=C\1N(Cc1ccc(OC)cc1)C(=O)[C@H]2CC(=O)N1CCCC1	.	/	.	.	.
COC(=O)C(/C=N/O)NC(=O)c1ccccc1 (stereo unspecified)	.	.	.	5.9	.
SMILES	hgDAF12 agonist	DAX1 inh-1	DAX1 inh-2	hcDAF12 agonist	ssDAF-12 act
Cc1cc(C(=O)Nc2ccc(F)cc2C)n(-c2ccccc2)n1	.	5.0	.	.	.
O=S(=O)(CC1NCc2ccccc21)NCc1ccc(F)cc1 (stereo unspecified)	.	/	.	.	.
CCC[C@H]1[C@@H](N(C)Cc2ccccc2)CC[C@@]23CCCN2C(=O)CCC[C@@H]13	.	/	/	.	.
Cc1ccc(NC(=O)c2ccc3nc[nH]c3c2)c(O)c1	11.2	.	.	6.2	.
CCCn1nnc(NC(=O)c2cccc(Cl)c2)n1	.	.	.	.	.
N#Cc1cccc(OC[C@@H](O)CN2CCC(C(O)(c3ccccc3)c3ccccc3)CC2)c1	.	/	.	.	.
Cc1ccc(-c2cc(N)n(-c3ccc(C)cc3)n2)cc1	.	.	.	.	.
CC1(c2nnnn2Cc2ccccc2)CN(S(C)(=O)=O)CC(=O)N1Cc1cccs1 (stereo unspecified)	.	/	.	.	.
c1ccc2occc2c1	.	4.3	.	.	.
